Experimental data taken from the supplement of paper PMC6805474.

The molecules below were run on Schistosoma mansoni schistosomula (Liberian) (assay: drug effect (1 - score/DMSO control score) (fraction); higher = more antischistosomal effect, active = 0.5 or more; extreme values may be limits of the assay). Settings: 48 h; 10 µM.
In short: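 A plate was valid only if its 0.1% DMSO wells averaged a score of at least 2. Those wells ran beside duplicate wells in which 50 Liberian-strain Schistosoma mansoni schistosomula each, transformed mechanically from cercariae and pre-incubated at least 12 h, met 10 µM compound in Medium 199 with 5% FCS at 37 °C, 5% CO2. Scoring was visual at 10× at 24, 48 and 72 h, from 3 (normal) to 0 (dead) in quarter-point steps. Drug effect was derived from the mean test-well score against the mean DMSO-well score, with negatives set to zero.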

Drug effect, active:
O=C(Nc1ccc(F)c(-c2nc3cc(-c4ccccc4)cnc3[nH]2)c1)N1CCCC1 0.667
N=C(N)c1ccc(-c2cc(-c3ccccc3)on2)cc1 0.65
O=C([C@@H](c1ccc(Cl)cc1)c1cccnc1)N1CCN(c2ccc(C(F)(F)F)cc2)CC1 0.722
O[C@@H](c1cc(C(F)(F)F)nc2c(C(F)(F)F)cccc12)[C@H]1CCCCN1 1
c1coc(CNc2nc(N3CCCCC3)nc3ccccc23)c1 1
O=C(NCCc1ccccc1)c1cc(-c2cccnc2)cnc1NCC1CC1 0.514
CC(C)n1ncc2c(C(=O)NCC(c3cccs3)N3CCOCC3)cc(-c3ccccc3)nc21 (centres undefined) 0.5
COc1ccc(-c2cnc3ccc(N4CCCC4)nn23)cc1OC 0.944

Drug effect, inactive:
O=C(C(Cc1c[nH]c2ccccc12)NS(=O)(=O)c1ccc(Cl)cc1)N1CCCCC1 (centres undefined) 0.0811
Nc1ncc(-c2cn[nH]c2)cc1-c1nc2cc(Cl)cnc2[nH]1 < 0
NC(=O)c1cc(-c2ccsc2)ccc1OCCOc1ccccc1 0.111
CC(C)(C)n1nc(Cc2cccc3ccccc23)c2c(N)ncnc21 0.222
CCc1ccc([C@@H]2C[C@H](C(F)(F)F)n3ncc(C(=O)NCc4ccc(OC)cc4)c3N2)cc1 0.111
COc1ccc2nccc(NC(=O)C3CCN(CCc4ccc(Cl)cc4)CC3)c2n1 0.0556
c1ccc(-c2cc(N3CCCCC3)c3ccccc3n2)nc1 0.243
NS(=O)(=O)c1cccc(-c2ccc3ncc(N4CCOCC4)nc3c2)c1 0.189
Nc1ncnc2c1c(-c1cnc3ccccc3c1)nn2CC1CCNCC1 0.278
CO[C@H]1/C=C/O[C@@]2(C)Oc3c(C)c(O)c4c(O)c(/c(=C/NN5CCN(C)CC5)c(O)c4c3C2=O)=N\C(=O)/C(C)=C\C=C/[C@H](C)[C@H](O)[C@@H](C)[C@@H](O)[C@@H](C)[C@H](OC(C)=O)[C@@H]1C 0.05
COc1ccc(-c2cnc3ccc(NCc4ccc(S(N)(=O)=O)cc4)nn23)cn1 0.222
CCOC(=O)NC(=O)c1ccsc1NC(=O)c1nc2ccccc2s1 0.2
COc1ccc(Cn2cnc3c(-c4ccco4)nc(Cl)nc32)cc1 0.0556
Cc1ccc(NC(=O)CC2COc3ccccc3O2)cc1Cl (centres undefined) 0.3
CCN(CC)S(=O)(=O)c1ccc(Cl)c(C(=O)Nc2ccc3nc(C)sc3c2)c1 0.027
CCN(CC)C(=O)N1CCN(C)CC1 0.222
Cc1nn(C)cc1C(C)Nc1nncc(-c2ccc(C(F)(F)F)cc2)n1 (centres undefined) 0.1
c1ccc(Oc2ccc(-c3cc(N4CCOCC4)[nH]n3)cc2)cc1 0.297
Cc1cccnc1NC(=O)c1cccc(OCc2c(C)noc2C)c1 0.15
Cc1cc(OCC(=O)NCc2ccccc2)c2cc(Br)ccc2n1 0.0556
O=C(Nc1nc(-c2ccccn2)cs1)C1CC1c1ccccc1F (centres undefined) 0.3
CNC(=O)c1cc(S(=O)(=O)N2CCN(c3ccccn3)CC2)cs1 0.135
O=C(CN1CCOCC1)Nc1ccc2ncnc(Nc3ccc(OCc4cccc(F)c4)c(Cl)c3)c2c1 0.25
COc1ccccc1C(C)NCC(=O)Nc1cc(C(F)(F)F)ccc1Cl (centres undefined) 0.135
Nc1ccc(C(=O)Nc2ccc(-c3nc4ccccc4o3)cc2)cc1 0.05
CC1CCCN(C(=O)C(C)Nc2cc(Cl)ccc2N2CCOCC2)C1 (centres undefined) 0.222
CC(C)(C(=O)Nc1ccc(F)cc1)n1cc(-c2ccccc2F)cn1 0.111
COc1ccc(C2CC(c3cccs3)=NN2C(=O)c2ccco2)cc1OC (centres undefined) 0.135
CO[C@@H](C(=O)N1Cc2[nH]nc(NC(=O)c3ccc(N4CCN(C)CC4)cc3)c2C1)c1ccccc1 0.243
CNc1snc(C)c1C(=O)NCCOc1ccc(OC)cc1 0.15
Cc1ccc2nc(C)c(-c3ccn(Cc4ccccc4)n3)n2c1 < 0
